Results on 40 compounds are retold here after PubChem BioAssay (Tox21).

Molecules are shown by their SMILES. Values joined by “and” are separate entries in the source; they are usually repeats but may differ in a detail not shown here. Identical values can stand only once. Results filed as inconclusive are left out. Unmarked numbers belong to inactive results. Active and inactive are the calls of the source. The call rests on the fitted dose curve; in most records, active means well fitted cell-killing curve with a large enough effect in the repeat runs; inconclusive means weak or mixed curves, or effect the other way; inactive means flat fitted curve, though single readings scatter.
On the % scale 0 is the no-effect control and ±100 the full control effect; potency means the concentration at half of the fitted maximal effect.

The nature of the assay: Nuclear factor erythroid 2-related factor 2/antioxidant responsive element (Nrf2/ARE) small molecule agonists: qHTS cell viability counter screen in human keratinocytes (AID 1919968). Further: nearly all actives have a fitted effect of over 55% in size. The note with it: KeratinoSens HaCaT ARE cells viability, CellTiter-Fluor, 24 h; series mostly up to 92.4 µM; activity change, negative = cytotoxicity: at the top concentration. From the text: U.S. Tox21 Program National Center for Advancing Translational Sciences [NCATS] Division of Preclinical Innovation [DPI] U.S. Environmental Protection Agency [EPA] National Institutes of Environmental Health Sciences [NIEHS] National Toxicology Program [NTP] U.S. Food and Drug Administration [FDA] Tox21 Assay Overview: Oxidative stress has been implicated in the pathogenesis of a variety of diseases ranging from cancer to neurodegeneration. The antioxidant response element (ARE) signaling pathway plays an important role in the amelioration of oxidative stress. The KeratinoSens (Givaudan, Switzerland) is an in vitro test method which quantifies luciferase induction as a measure of activation of Keap1-Nrf2-antioxidationt/electrophile response element (ARE) dependant pathway in HaCaT human keratinocytes stably transfected with a selectable plasmid. The KeratinoSens assay is a cell-based assay with a reporter cell line to detect potential skin sensitizers by their ability to induce the Nrf2/ARE-response. The activation of the report gene under culture conditions can be detected by ONE-Glo Luciferase Assay System (Promega, Madison, WI). This cell line has been used to screen the Tox21 10K compound library to identify agonists that induce oxidative stress. The cytotoxicity of the Tox21 compound library against the KS-ARE cell line was tested in parallel by measuring the cell viability using CellTiter- Fluor assay system (Promega, Madison, WI) in the same wells.
Tox21 Assay Protocol Summary: HaCaT derived cell line KeratinoSens were dispensed at 1,500 cells/5uL/well in 1536-well white wall/solid bottom plates using a Multidrop Combi (ThermoFisher Scientific, Waltham, MA) dispenser. After the assay plates were incubated at 37 C/5% CO2 for 5 h, 23 nL of compounds dissolved in DMSO, positive controls or DMSO only was transferred to the assay plate by a pintool workstation (Kalypsys, San Diego, CA). The plates were incubated at 37 C/5% CO2 for 23 h, followed by addition of 1uL/well of CellTiter-Fluor reagent into the assay plates using a Flying Reagent Dispenser (Aurora Discovery, San Diego, CA) for cell viability readout that measures cytotoxicity. After 1 h incubation at 37 C/5% CO2 the fluorescence intensity was measured using a ViewLux (PerkinElmer, Shelton, CT) plate reader.
Regarding `CN(C)CCC=C1c2ccccc2CCc2ccccc21`, the “activity change, negative = cytotoxicity” value is -18.9% [at 42.5 µM].
On the same count and under the same terms, the same measure for `CC(C)Nc1ccccc1`: 0.418%; for `Cc1ccccc1C(=O)N1CC/C(=N\OS(=O)(=O)O)c2ccc(Cl)cc21`: 3.71% [at 42.5 µM]; for `CCCSSCCC`: 2.51%.
On the same count and under the same terms, the figure for `CC12CCC(C(=O)C1=O)C2(C)C` (stereo not given) is 1.43%.
With `CC[C@H]1CN2CCc3cc(OC)c(OC)cc3[C@@H]2C[C@@H]1C[C@H]1NCCc2cc(OC)c(OC)cc21`, the Potency was 274 nM (active).
For `CCCCOC(=O)CCS`, the “activity change, negative = cytotoxicity” value was 1.64%.
Turning to `CCCCCCC1(C)CCC(=O)O1` (stereo not given), the “activity change, negative = cytotoxicity” value is 2.34%.
Consider `CCCO[Si](OCCC)(OCCC)OCCC`, for which the “activity change, negative = cytotoxicity” value is 1.57%.
On the same count and under the same terms, the same measure for `O=Cc1ccc(F)cc1`: 6.64%; for `CN1[C@@H]2CC[C@H]1CC(NC(=O)n1c(=O)[nH]c3ccccc31)C2` (stereo not given in full): -5.33% [at 42.5 µM]; for `Cc1ccc(S(=O)(=O)O)c(C)c1`: 0.842%.
`O=C(Oc1ccccc1)c1ccc(O)cc1`: the Potency result is “inactive”.
For `CCCCCCCCCCCCCCCC(=O)NCCO`, the “activity change, negative = cytotoxicity” value was 0.0649% [at 42.5 µM].
Still for that read-out and setting: the figure for `NCCN1CCNC1=O` is 4.59%; for `OC1(c2ccc(Cl)cc2)CCNCC1` it is 7.28% [at 42.5 µM].
Still for that read-out and setting: the same measure for `COC(=O)c1ccc([N+](=O)[O-])cc1`: 1.86%.
Consider `CC1CCC(C(C)C)C(O)C1` (stereo not given), for which the Potency entry is “inactive”.
As to `CCCCCCCCCOS(=O)(=O)O`, the “activity change, negative = cytotoxicity” value was 1.24%.
Same read-out and setting: the same measure for `NC(=O)NNC(N)=O`: -6.59%.
Still for that read-out and setting: the figure for `C=C(C)C(=O)OC(C)C` is 1.03%.
The same measure, in the same setting: the same measure for `CCC(C)(C)C`: 0.555%; for `C/C(Cl)=C/CCl`: 5.08%; for `Nc1cc(S(=O)(=O)O)cc2cc(S(=O)(=O)O)cc(O)c12`: -20.9%.
Take `CCC(C)(Oc1ccc(C2(c3ccc(OC(C)(CC)C(=O)O)cc3)CCCCC2)cc1)C(=O)O` (stereo not given): the “activity change, negative = cytotoxicity” value was 14.7% [at 42.5 µM].
Consider `CN(C)/N=N/c1nc[nH]c1C(N)=O`, for which the Potency result is “inactive”.
Consider `CCCCCCCCC1CCC(=O)O1` (stereo not given), for which the “activity change, negative = cytotoxicity” value was -4.02%.
With `CCCCC(CC)COC(=O)c1ccc(O)cc1` (stereo not given), the Potency was 27.2 µM (active) and 30.6 µM (active).
Regarding `NCc1ccccc1Sc1ccccc1CO`, the “activity change, negative = cytotoxicity” value is -2.86% [at 42.5 µM].
With `Cc1cccc(Nc2ccccc2C(=O)O)c1C`, the Potency result is “inactive”.
The same measure, in the same setting: the entry for `CCN(CC)c1ccc2c(C)cc(=O)oc2c1` is “inactive”.
Take `CCCCC(CC)CCC(CC(C)C)OS(=O)(=O)O` (stereo not given): the “activity change, negative = cytotoxicity” value is -3.18%.
Turning to `CC1=CC(=O)NS(=O)(=O)O1`, the Potency result was “inactive”.
`CCC(C)(O)CCC=C(C)C` (stereo not given): the “activity change, negative = cytotoxicity” value is 3.98%.
The same measure, in the same setting: the figure for `N#CC1(c2ccc(F)cc2)CCC(=O)CC1` is 0.128% [at 42.5 µM].
The same measure, in the same setting: the same measure for `C1=C\CC/C=C\CC/C=C\CC/1`: -0.44%.
The same measure, in the same setting: the figure for `CC/C=C\CC1=C(C)CCC1=O` is 1.35%.
Take `CC(=O)C1(C)CC2=C(CCCC2(C)C)CC1C` (stereo not given): the Potency result is “inactive”.
As for `NS(=O)(=O)c1ccc(N2CCCCS2(=O)=O)cc1`, the “activity change, negative = cytotoxicity” value was -2.88% [at 42.5 µM].
Still for that read-out and setting: the same measure for `CC(=O)c1cccc([N+](=O)[O-])c1`: -5.08%.
